Screening data: PubChem BioAssay, National Center for Advancing Translational Sciences (NCATS)
Rows were chosen to be rich in hits. Some 1.7% of all compounds tested hit in one or more screens of this group.
RXFP1 antag – blocks the human relaxin receptor RXFP1. AID 1259400. HEK293-RXFP1, relaxin-stimulated cAMP HTRF, 30 min; hits give low values. 0.59% of 350,000 active. activity change, negative = inhibition, % at 57.5 µM;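 active = activity change of -60% or lower, but not beyond a set lower limit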
RXFP1 ag – agonists of human relaxin receptor RXFP1. Q9HBX9. HEK293T-RXFP1 cAMP TR-FRET, 30 min; response scale: percent of porcine relaxin response, buffer zero. Potency, µM (highest dose often 57.5 µM), for inactives: at the highest dose activation, usual class: activators. 0.3% of 370,000 active. AID 2676; active = well fitted activation curve with a large enough effect; also: potency is read from the fitted curve at half-maximal effect; nearly all actives have a fitted effect of over 60% in size
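Agonist response is measured as cAMP accumulation in an RXFP1-transfected HEK293T line under PDE4 inhibition. Values are scaled between buffer-only and 29 nM porcine relaxin, and EC50s come from standard Hill equation fits.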
KCNH2 WT inh – blocks the wildtype human KCNH2 potassium channel; U2OS, BacMam KCNH2, thallium flux FluxOr; hits give low values; activity change, % at 1.84 µM; 0.37% of 340,000 active;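 active = maximum activity change below -70%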
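U2OS cells were transduced with wild-type KCNH2 virus (2.03 x 10^8 / mL) for 4 h at room temperature, then cultured overnight at 37 C. Thallium flux was read with FluxOr dye. Rate constants were normalized to DMSO controls.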
Akt phos inh – inhibitors of Akt phosphorylation. 0.32% of 360,000 active. activity change, % for hits at 50 µM. AID 651550. Neuro2A IGF-stimulated pAkt S473 HTRF, 20 min; hits give low values; in the data active = activity change below about -80%
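Neuro2A cells (4,500/well, DMEM with 0.5% FBS) were treated with compound at a single 50 µM final concentration, stimulated with 6 nM IGF for 20 min at 37 °C, and lysed. Phospho-Akt Ser473 was read by HTRF as 665/615 ratio ×10^4.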
KCNH2 3.1 block – KCNH2 3.1 (human) potassium channel inhibition; AID 720553; activity change, % (tested at about 1.8 µM); 0.95% of 340,000 active; U2OS KCNH2 3.1, thallium flux FluxOr; hits give low values;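 active = maximum activity change below -70%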;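 also: thallium influx rate constant from kinetic fluorescence after stimulation buffer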
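We transduce U2OS cells with the mutant 3.1 virus, culture them overnight, load FluxOr with Red40 quencher for 45 min, then add stimulation buffer and read kinetically for 2 min to derive a normalized rate constant.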
Active calls of the source: *; i = inactive; ? = inconclusive; / = no result shown. % is scaled to controls: 0 for no effect and ±100 for the full control effect.

SMILES	RXFP1 antag	RXFP1 ag	KCNH2 WT inh	Akt phos inh	KCNH2 3.1 block
COC(=O)c1cc(NC(=O)CC2CCCC2)cc(C(=O)OC)c1	-2	5%	0	i	-73*
CCCN1CCN(C(=O)c2cc3c(s2)-c2ccccc2OC3)CC1	/	18µM*	5	i	-2
COc1ccc(-c2c3c([nH]c(=S)c2C#N)CCC3)cc1	16	32µM*	-29	i	-6
Cc1cc(C)c(C(=O)CC2(O)C(=O)Nc3ccccc32)cc1C (stereo not drawn)	-6	0%	-7	-116%*	4
CN1C(=O)C(C)(C)c2cc(S(=O)(=O)N3CCN(c4ccc(F)cc4)CC3)ccc21	-60*	-4%	5	i	-4
O=C(NCc1ccccc1)c1cccc(OCC(=O)N2CCN(C(=O)c3ccco3)CC2)c1	-9	2%	5	i	-97*
COc1ccc2c(c1)c1c(c(=O)n(-c3ccccc3C)c(=O)n1CC(=O)N1CCCC1)n2C	/	-2%	/	/	/
COc1ccc([C@H]2C[C@H](n3cc(C4CC4)nn3)[C@@H](O)CN2CC2CCCCC2)cc1	-6	/	1	i	-84*
COC(=O)c1sc(N2C(=O)C(O)=C(C(=O)c3ccc(C)o3)C2c2ccco2)nc1C (stereo not drawn)	-6	-6%	3	i	/
COc1cc(C(=O)NC(CCSC)C(=O)OCC(=O)NC(=O)C2CCCCC2)cc(OC)c1OC (stereo not drawn)	-5	2%	18	i	1
CN(C(=O)Nc1ccc(Cl)cc1)c1c2c(nn1C)CCCC2	1	1%	3	-87%*	3
COc1ccc(-c2nc(Cn3c(SCc4cccc(F)c4)nc4ccncc43)c(C)o2)cc1OC	6	4%	-1	i	-107*
CCCc1cc(-c2n[nH]c(C(=O)OCC)c2-c2cscn2)c(O)cc1O	-3	0%	-4	i	-4
COCCNC(=O)c1cc(C)ccc1C	-6	3%	-1	i	-14
COc1ccc2[nH]c(C(=O)NCCCN3CCCC3=O)c(C)c2c1	0	1%	-9	i	16
COc1ccccc1CNc1nc(NCc2ccc(NC(C)=O)cc2)c2sccc2n1	/	/	/	i	/
CCn1c(CNC(=O)c2cc(OC)c(OC)c(OC)c2)cc2ccccc21	5	2%	5	i	-3
CC(C)(C)C(=O)COC(=O)c1cc(-c2ccncc2)nc2ccccc12	-67*	4%	-7	i	18
Cc1cc(NC(=O)CSc2nnc(-c3cccc(Cl)c3)o2)no1	10	7%	-3	i	-8
Cc1[nH]n(-c2ccc([N+](=O)[O-])cc2)c(=O)c1C=NCCN1CCN(C(=O)C(C)C)CC1	8	25µM*	-4	i	-2
CCCCn1c(=N)n(CC(O)COc2ccc(C)cc2)c2ccccc21 (stereo not drawn)	-9	0%	-83*	/	-90*
O=C(CSc1n[nH]c(-c2cccnc2)n1)Nc1cccc(Cl)c1	-8	3%	-2	i	-9
CC1=CC(C)(C)N(C(=O)CCl)c2ccccc21	-6	-3%	-11	i	7
C=CCc1ccc(OCC(O)CN2CCN(Cc3ccc(Cl)cc3)CC2)c(OC)c1 (stereo not drawn)	-31	0%	-50	i	-83*
CSc1ccc(C(=O)C2CCCN(Cc3cccc4nccnc34)C2)cc1 (stereo not drawn)	-24	2%	?	i	-108*
SMILES	RXFP1 antag	RXFP1 ag	KCNH2 WT inh	Akt phos inh	KCNH2 3.1 block
N#Cc1c(N)nc(SCC(=O)C23CC4CC(CC(C4)C2)C3)c(C#N)c1-c1ccc(Cl)cc1	1	?	2	-82%*	-41
CCCNC(=O)c1ccc(N2CCC3(CC2)CC(c2cccc(Br)c2)=NO3)c(NC(=O)c2ccc(Br)cc2)c1	/	2%	-83*	i	-111*
O=S(=O)(Nc1cccc(-c2ccc(N3CCCCCC3)nn2)c1)c1ccc(C(F)(F)F)cc1	-68*	1%	-3	i	0
CC(NC(=O)/C(C#N)=C/c1ccco1)c1ccccc1 (stereo not drawn)	-22	4%	2	i	-2
Cc1cc(Cl)ccc1Nc1ncnc2onc(C)c12	-20	0%	/	/	/
CC(C)(C)c1csc(NC(=O)c2ccc(Cl)s2)n1	-101*	-1%	3	i	-3
